Peg3 prom inh: inhibitors of Peg3 promoter; 360,000 compounds, 1.7% hits; HeLa PEG-Prom luciferase reporter, luminescence, overnight; inhibition, % at 20 µM; AID 588405;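 active = inhibition of at least 50% at 20 µM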
HIF-2a block: inhibitors of HIF-2a | 786-0 RCC cells HIF-2a reporter, luciferase luminescence, overnight | inhibition, % at 18.8 µM | 360,000 compounds, 0.72% hits | AID 624352;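 active = inhibition of the luminescence signal of 40% or more relative to plate controls, in a single-dose primary screen at 18.75 µM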
Shn3 3UTR inh: reduces Shn3 3'UTR luciferase signal in osteoblasts; Clone20 osteoblast Shn3 3'UTR firefly luciferase, 24 h; inhibition, % at 12.5 µM; 360,000 compounds, 0.52% hits; AID 588674;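 active = mean inhibition of at least 75% with every replicate also reaching 75%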
MITF TRPM1 inh: inhibitors of MITF-driven TRPM1 promoter in melanoma cells | 330,000 compounds, 0.83% hits | SK-MEL-5 TRPM1 promoter luciferase, 24 h | inhibition, % at 12.5 µM;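 active = mean inhibition across replicates of 60% or more, whatever share of single replicates reaches that level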
KKLEB cytotox: counter-screen for CF NF-kB inhibitors: cytotoxicity | KKLEB CF airway cells viability, ATPlite luminescence, overnight; hits give low values; cells stimulated with P. aeruginosa culture filtrate | activity change (cytotoxicity), % at 5 µM | 360,000 compounds, 0.36% hits | AID 602141;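 active = corrected activity change at or below -50% at 5 µM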
CF NFkB block: inhibitors of cystic fibrosis induced NF-kB; KKLEB NF-kB-GFP reporter, PAF-induced, GFP fluorescence overnight; inhibition, % at 5 µM; 360,000 compounds, 0.86% hits; AID 588850;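 active = at least 50% inhibition at 5 µM, scaled per plate between neutral and stimulator controls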;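 also: PAF is a Pseudomonas aeruginosa culture filtrate used as stimulus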
Mdm2 MdmX conf: confirmation of inhibitors of human Mdm2/MdmX interaction, set 2. inhibition, % at 8 µM. 740 compounds, 99% hits. shares compounds with HIF-2a block. SaOS-2 split-luciferase Mdm2/MdmX complementation, luminescence. AID 504601;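 active = mean inhibition of the luminescence signal across two replicates at or above 26 percent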
Target sequence (O15151 whole entry, looked up): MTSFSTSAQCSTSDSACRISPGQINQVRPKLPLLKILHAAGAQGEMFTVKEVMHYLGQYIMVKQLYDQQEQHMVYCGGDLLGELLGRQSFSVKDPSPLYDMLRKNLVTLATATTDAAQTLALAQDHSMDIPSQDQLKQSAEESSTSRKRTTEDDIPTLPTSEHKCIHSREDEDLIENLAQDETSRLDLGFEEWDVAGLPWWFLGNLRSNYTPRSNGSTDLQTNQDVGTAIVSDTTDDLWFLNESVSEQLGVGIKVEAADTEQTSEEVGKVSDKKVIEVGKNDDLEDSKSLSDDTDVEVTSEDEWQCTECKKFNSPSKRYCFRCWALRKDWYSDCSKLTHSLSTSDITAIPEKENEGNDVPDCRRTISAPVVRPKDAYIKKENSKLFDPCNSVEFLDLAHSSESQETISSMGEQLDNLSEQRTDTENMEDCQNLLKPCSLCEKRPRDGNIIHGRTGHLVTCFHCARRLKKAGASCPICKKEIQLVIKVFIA
Target sequence (Q00987 whole entry, looked up): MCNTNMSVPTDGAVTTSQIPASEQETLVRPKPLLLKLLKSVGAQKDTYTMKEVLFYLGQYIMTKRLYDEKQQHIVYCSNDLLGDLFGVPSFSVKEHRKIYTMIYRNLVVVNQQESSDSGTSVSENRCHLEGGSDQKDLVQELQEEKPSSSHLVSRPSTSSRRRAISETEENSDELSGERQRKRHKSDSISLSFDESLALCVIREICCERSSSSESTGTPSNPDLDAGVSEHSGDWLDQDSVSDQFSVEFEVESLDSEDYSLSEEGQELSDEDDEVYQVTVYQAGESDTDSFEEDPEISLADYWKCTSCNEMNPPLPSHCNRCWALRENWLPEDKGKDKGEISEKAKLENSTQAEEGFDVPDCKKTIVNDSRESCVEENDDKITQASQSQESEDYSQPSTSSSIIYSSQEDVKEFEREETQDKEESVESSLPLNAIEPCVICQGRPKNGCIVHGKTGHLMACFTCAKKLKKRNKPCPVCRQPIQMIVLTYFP
HIF-2a conf: confirmation of HIF-2a inhibitors | shares compounds with HIF-2a block | 786-0 RCC cells, HIF-2a luciferase reporter luminescence, overnight | inhibition, % at 18.8 µM | 1,800 compounds, 56% hits | AID 651580;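 active = mean inhibition across four replicates of at least 40 percent at the single tested concentration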
HIF-1a cs: counter-screen for HIF-2a inhibitors: HIF-1a inhibition in MiaPaCa-2 cells; AID 651589; inhibition, % at 18.8 µM; shares compounds with HIF-2a block; 1,800 compounds, 72% hits; MiaPaCa-2 HIF-1a luciferase reporter, desferoxamine, overnight;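 active = mean inhibition of the reporter signal across four replicates at the single tested dose of 50% or more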
Of the large screens only hits and unclear results are named; the others gave an inactive call (follow-up assays come after a bar, where shown). Sampled rows, rich in hits. Any-hit rate of the full collection: about 2.8%.

Cc1csc(NC(=O)CCc2c(C)nc3cc(-c4ccc(Cl)cc4)nn3c2C)n1	HIF-2a block 81 | HIF-2a conf 92 | HIF-1a cs 54
COc1cc(/C=N\NC(=O)CNC(=O)C2COc3ccccc3O2)ccc1O (stereo not drawn)	none
O=C1c2ccc(Cl)cc2S(=O)(=O)c2cccc(C(=O)N3CCC(Cc4ccccc4)CC3)c21	Peg3 prom inh 91, HIF-2a block 50 | HIF-2a conf inactive | HIF-1a cs 105
[O-][n+]1onc2c1CCc1c-2nn(-c2ccccc2Cl)[n+]1[O-]	none
Cc1ccc(C(C(=O)NCc2ccccc2)N(C(=O)c2ccccn2)c2ccccc2)o1 (stereo not drawn)	none
Cc1nc(SCC(=O)N2CCOCC2)c2c3c(sc2n1)CCC3	none
COc1ccccc1-c1noc(-c2ccncc2)n1	none
O=Cc1ccc(-c2cccs2)s1	HIF-2a block 44 | HIF-2a conf 52 | HIF-1a cs inactive
COc1cc2oc(=O)cc(-c3ccc(-c4ccc(CO)cc4)cc3)c2c(OC)c1OC	CF NFkB block 75 | Mdm2 MdmX conf 83
C(=N\Nc1nc2ccccc2s1)/c1ccccn1	none (no result: Peg3 prom inh, HIF-2a block, Shn3 3UTR inh, MITF TRPM1 inh, KKLEB cytotox, CF NFkB block) | Mdm2 MdmX conf 95
O=C(Cc1ccccc1)N1CCNCC1	none
Cc1c(CCC(=O)O)c(=O)oc2cc(OCc3ccccc3Br)ccc12	HIF-2a block 78 | HIF-2a conf 92 | HIF-1a cs 52
COc1ccccc1-c1cc(C(F)(F)F)nc(S(=O)(=O)CCCC(=O)N2CCCCC2C)n1 (stereo not drawn)	Peg3 prom inh 110, HIF-2a block 91, Shn3 3UTR inh 97, MITF TRPM1 inh 91, KKLEB cytotox -75, CF NFkB block 92 | HIF-2a conf 91 | HIF-1a cs 107
CCN1CCN(Cc2c3ccccc3cc3ccccc23)CC1	none
O=C(C=C=Nc1ccccc1)C(=O)N=C=Cc1ccccc1	Peg3 prom inh 102, HIF-2a block 75, MITF TRPM1 inh 82, CF NFkB block 92 | HIF-2a conf 53 | HIF-1a cs 101
O=C(N/N=C/c1ccc([N+](=O)[O-])s1)c1ccccc1	HIF-2a block 51, MITF TRPM1 inh 105 | HIF-2a conf 49 | HIF-1a cs 67
Cc1ccc(C)c(Cn2c(C)nc3c(sc(=S)n3-c3ccccc3)c2=O)c1	none
O=C(c1ccccc1Cl)N1CCNCC1	none
Cc1ccc(NC(=O)C2CCN(C(=O)c3ccccc3C)CC2)cc1	none
COc1cccc(NC(=S)NC2CC(C)CC(C)(C)C2)c1 (stereo not drawn)	none (no result: MITF TRPM1 inh)
CCOC(=O)COc1ccc(/C=C/[N+](=O)[O-])c(OCC(=O)OCC)c1	Peg3 prom inh 106, HIF-2a block 75, MITF TRPM1 inh 92 | HIF-2a conf inactive | HIF-1a cs 90
Cc1cc(C)c(C(=O)/C=C/c2cccc3ccccc23)c(=O)[nH]1	Peg3 prom inh 96, HIF-2a block 85, MITF TRPM1 inh 87 | Mdm2 MdmX conf 103 | HIF-2a conf 92 | HIF-1a cs 105
O=C(O)c1cccc(C(=O)Nc2cccc(NC(=O)C3CCCO3)c2)c1 (stereo not drawn)	HIF-2a block 49 | HIF-2a conf 48 | HIF-1a cs inactive
CCCCn1c(N)c(N(CCC(C)C)C(=O)COC(=O)Cc2ccc(Cl)cc2)c(=O)[nH]c1=O	none
C=CCSC(=C(C#N)C#N)c1cc2c([nH]1)CCCC2	Peg3 prom inh 94, HIF-2a block 66 | HIF-2a conf inactive | HIF-1a cs 106
CCOC(=O)C(C)(C)N(Cc1ccccc1C)S(=O)(=O)c1ccc(Cl)c([N+](=O)[O-])c1	Peg3 prom inh 100, HIF-2a block 40 | HIF-2a conf inactive | HIF-1a cs inactive
Cc1ccc(-c2nc(Nc3cccc(O)c3)c3ccccc3n2)cc1	none
O=C(NCc1cccnc1)/C(=C\c1ccc(-c2ccc(Br)cc2)o1)S(=O)(=O)c1ccccc1	Peg3 prom inh 107, HIF-2a block 93, Shn3 3UTR inh 96, MITF TRPM1 inh 100, KKLEB cytotox -56, CF NFkB block 86 | Mdm2 MdmX conf 103 | HIF-2a conf 98 | HIF-1a cs 106
CCN(Cc1ccc2c(c1)OCO2)C(=O)/C=C/c1cccc(Br)c1	none
CC1(c2ccc(Cl)cc2)NC(=O)N(CN2CCOCC2)C1=O (stereo not drawn)	none
CN1CCN(C(=O)CCN2C(=O)c3ccccc3S2(=O)=O)CC1	none
COc1cc(/C=C/C(=O)c2ccc(C)c([N+](=O)[O-])c2)cc(OC)c1O	Peg3 prom inh 63, HIF-2a block 47 | HIF-2a conf inactive | HIF-1a cs inactive
CCOC(=O)C1CC(CN2C(=O)c3ccccc3C2=O)OC1=O (stereo not drawn)	none
Cc1ccc(N2C(=O)c3ccc(C(=O)N4CCN(Cc5ccccc5)CC4)cc3C2=O)cc1	none
O=[N+]([O-])c1cnc(Sc2ccncn2)s1	Peg3 prom inh 110, HIF-2a block 95, MITF TRPM1 inh 83, CF NFkB block 75 | Mdm2 MdmX conf 102
CC(NC(=O)COC(=O)CCN1C(=O)C2CC=CCC2C1=O)c1ccc(Br)cc1 (stereo not drawn)	none
Cc1c(CCC(=O)O)c(=O)oc2cc3oc4c(c3cc12)CCCC4	HIF-2a block 74 | HIF-2a conf 83 | HIF-1a cs inactive
Cc1cc(NC(=O)c2ccc3c(c2)OCCO3)ccc1NC(=O)c1cc2ccccc2o1	none
CCN(CCNC(=O)c1ccc(C#N)cc1)c1cccc(C)c1	none
COc1cccc(CN(C)C(=O)c2cccc(NC(=O)CC3SC(N4CCCCC4)=NC3=O)c2)c1OC (stereo not drawn)	none
CCN(C(=O)COC(=O)c1cc(=O)[nH]c2ccccc12)C1CCS(=O)(=O)C1 (stereo not drawn)	none
CCOCCCNC(=O)c1ccc(Cn2c(=S)[nH]c3c([nH]c4ccc(OC)cc43)c2=O)cc1	none
CCOc1ccc(/C=C/[N+](=O)[O-])c2ccccc12	Peg3 prom inh 99, HIF-2a block 89, Shn3 3UTR inh 95, MITF TRPM1 inh 84 | HIF-2a conf inactive | HIF-1a cs 105
O=[N+]([O-])c1ccc(N=Nc2ncc[nH]2)cc1	Peg3 prom inh 107, CF NFkB block 75 | Mdm2 MdmX conf 103
O=C(Nc1ccc2nc3n(c(=O)c2c1)CCCCC3)c1c(F)ccc([N+](=O)[O-])c1F	Peg3 prom inh 108, HIF-2a block 88, Shn3 3UTR inh 99, MITF TRPM1 inh 97, KKLEB cytotox -87, CF NFkB block 87 | Mdm2 MdmX conf 103 | HIF-2a conf 98 | HIF-1a cs 96
O=C(O)COc1ccc(-c2nccc(-c3ccccn3)n2)cc1	HIF-2a block 87 | HIF-2a conf 90 | HIF-1a cs 59
